In PubChem BioAssay AID1159580 (chemical genetic matrix, 2015):
Among all 5,500 compounds or so, about 2,000 (36%) were called active. Not shown: some 18% with an inconclusive outcome. Rule as the data show it: active = normalized growth mostly below about 0.91 (no sharp cut-off); inconclusive = no clear call, values can overlap the other calls; inactive = mostly above about 0.92. This is one part of the list.

Experiment: chemical genetic growth profiling, strain panel (AID 1159580);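 also: tested at 20 µM; growth read once vehicle control cultures reached saturation at 30 °C; 1 = growth at the plate median or of vehicle wells; lower values mean less growth of the strain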
Details: S. cerevisiae deletion strains, growth OD

Measured: normalized growth

C[C@]12CCC(=O)C=C1CC[C@@H]1[C@@H]2[C@@H](O)C[C@@]2(C)[C@H]1CC[C@]2(O)C(=O)CO
inactive: locus YAL013W, strain DEP1, stronger effect = lower value 1 | locus YAL040C, strain CLN3, stronger effect = lower value 0.989 | locus YCL061C, strain MRC1 (second series), stronger effect = lower value 1 | locus YDR150W, strain NUM1, stronger effect = lower value 0.993 | locus YDR363W, strain ESC2, stronger effect = lower value 1.02 | locus YER002W, strain NOP16, stronger effect = lower value 0.986 | locus YMR307W, strain GAS1, stronger effect = lower value 1.01 | locus YNL153C, strain GIM3, stronger effect = lower value 1.01 | locus YNL175C, strain NOP13, stronger effect = lower value 0.99 | locus YNL224C, strain SQS1, stronger effect = lower value 0.995 | locus YNL322C, strain KRE1, stronger effect = lower value 1 | locus YOR083W, strain WHI5 (second series), stronger effect = lower value 1.01
